Test systems include SK-MEL-2 melanoma; EKVX NSCLC; SN12C renal; UO-31 renal; TK-10 renal; ACHN renal; CAKI-1 renal; A498 renal; CCRF-CEM leukemia; MOLT-4 leukemia; RPMI-8226 leukemia; OVCAR-8 ovarian; OVCAR-5 ovarian; OVCAR-4 ovarian; IGROV1 ovarian; OVCAR-3 ovarian; HS 578T breast; NCI/ADR-RES ovarian; SK-OV-3 ovarian; SR leukemia.
What all share (assay): NCI-60 one-dose screen, 48 h (100 = growth as untreated, 0 = no growth, -100 = all killed)
Conditions in all cases: 10 µM unless noted

About 83,000 compounds went through this panel and 20% of them were active in at least one assay; those are over-represented in the sample as a whole.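 Results are percent growth after 48 hours of single-concentration exposure. 100 means growth as in untreated cells, lower positive values show inhibition; negative values down to -100 show cell death.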 Values without a mark were called inactive. Activity calls are given as the source filed them. The calls were made as follows: active = growth percent below 10; inactive = the rest.

Turning to `O=C1c2cccc(NCCN=Cc3cc([N+](=O)[O-])ccc3O)c2C(=O)c2c(NCCN=Cc3cc([N+](=O)[O-])ccc3O)cccc21`, the growth in the experiment on SK-MEL-2 melanoma was 96%; with EKVX NSCLC, 87.5%; in the experiment on SN12C renal, 40.5%; in the experiment with UO-31 renal it was 76.5%; with TK-10 renal it was 114%; in the experiment on ACHN renal it was 70.7%. The growth is 56.7% in the experiment with CAKI-1 renal; 80.9% in the experiment on A498 renal; 32.5% in the experiment with CCRF-CEM leukemia; 4.21% (active) with MOLT-4 leukemia; 7.36% (active) with RPMI-8226 leukemia; 78.5% in the experiment with OVCAR-8 ovarian. For the same compound, the growth is 86.3% in the experiment with OVCAR-5 ovarian; 69.3% in the experiment with OVCAR-4 ovarian; 73.5% in the experiment on IGROV1 ovarian; 85.1% in the experiment on OVCAR-3 ovarian; 53.9% in the experiment with HS 578T breast; 99.9% in the experiment with NCI/ADR-RES ovarian.
Turning to `Cc1ccc(-n2nc3c(c(C#N)c2=O)CC(c2ccccc2Cl)C([N+](=O)[O-])=C3O)cc1` (centres undefined), the growth in the experiment on SK-MEL-2 melanoma was 99.2%; in the experiment on EKVX NSCLC, 90.2%; with SN12C renal, 108%; in the experiment with UO-31 renal, 78.4%; in the experiment with TK-10 renal, 123%; with ACHN renal it was 100%. The growth was 84% in the experiment with CAKI-1 renal; 85.9% in the experiment on A498 renal; 84.3% in the experiment on CCRF-CEM leukemia; 77.1% in the experiment on MOLT-4 leukemia; 83.2% in the experiment with RPMI-8226 leukemia; 102% in the experiment on OVCAR-8 ovarian. The growth is 108% with OVCAR-5 ovarian; 90.4% in the experiment with OVCAR-4 ovarian; 90% in the experiment with IGROV1 ovarian; 103% with OVCAR-3 ovarian; 94.7% with HS 578T breast; 98.2% in the experiment on NCI/ADR-RES ovarian.
`COc1cc(/C=C/C(=O)N2CCN(C(=O)c3cc(OC)c(OC)c(OC)c3)CC2)ccc1OCCCN1C(=O)c2cccc3cccc(c23)C1=O`: the growth was 49.3% in the experiment on SK-MEL-2 melanoma; 114% in the experiment on EKVX NSCLC; 93.7% with SN12C renal; 42.1% with UO-31 renal; 97.5% in the experiment on TK-10 renal; 80.7% in the experiment with ACHN renal. The growth in the experiment with CAKI-1 renal is 72.9%; in the experiment on A498 renal, 62.2%; in the experiment with CCRF-CEM leukemia, 27.1%; with MOLT-4 leukemia it was 49.6%; in the experiment on RPMI-8226 leukemia, 21.6%; in the experiment on OVCAR-8 ovarian, 50.6%. The growth in the experiment on OVCAR-5 ovarian is 107%; with OVCAR-4 ovarian, 77.9%; in the experiment on SK-OV-3 ovarian, 121%; in the experiment with OVCAR-3 ovarian it was 73.5%; in the experiment on HS 578T breast, 38.6%; with NCI/ADR-RES ovarian, 68.9%.
Turning to `COc1cc(C2CC(c3cc(OC)c(OCCCOc4ccc(-n5c(/C=C/c6ccccc6)nc6ccccc6c5=O)cc4)c(OC)c3)=NO2)cc(OC)c1OC` (centres undefined), the growth is 92.3% in the experiment on SK-MEL-2 melanoma; 118% in the experiment with EKVX NSCLC; 127% with SN12C renal; 86.7% in the experiment on UO-31 renal; 139% with TK-10 renal; 91.3% with ACHN renal. In addition, the growth is 115% in the experiment on CAKI-1 renal; 123% with A498 renal; 76.6% in the experiment on CCRF-CEM leukemia; 86% in the experiment with MOLT-4 leukemia; -9.38% (active) with RPMI-8226 leukemia; 104% in the experiment on OVCAR-8 ovarian. In addition, the growth was 105% in the experiment with OVCAR-5 ovarian; 87% in the experiment with OVCAR-4 ovarian; 114% in the experiment with SK-OV-3 ovarian; 118% in the experiment with OVCAR-3 ovarian; 108% with HS 578T breast; 107% with NCI/ADR-RES ovarian.
As to `CNC(=O)CCN1CCN(CC/C=C2\c3ccccc3Sc3ccc(Cl)cc32)CC1`, the growth with SK-MEL-2 melanoma is 28.5%; in the experiment on EKVX NSCLC, 103%; in the experiment with SN12C renal, 95.5%; in the experiment with UO-31 renal it was 53.9%; with TK-10 renal, 81.4%; with ACHN renal it was 94.3%. Moreover, the growth in the experiment on CAKI-1 renal was 94%; with A498 renal it was 74.5%; with CCRF-CEM leukemia it was 90.2%; in the experiment with MOLT-4 leukemia it was 50.9%; in the experiment on RPMI-8226 leukemia it was 70.1%; with OVCAR-8 ovarian, 88.5%. Besides, the growth in the experiment on OVCAR-5 ovarian was 96.3%; in the experiment on OVCAR-4 ovarian it was 105%; in the experiment with SK-OV-3 ovarian, 122%; with OVCAR-3 ovarian it was 57.8%; in the experiment with HS 578T breast, 65.4%; in the experiment on NCI/ADR-RES ovarian it was 98.3%.
Consider `CC(=O)N1C(=S)NC(=O)C1Cn1c(-c2ccccc2)nc2ccccc21` (centres undefined), for which the growth in the experiment with SK-MEL-2 melanoma is 109%; with EKVX NSCLC, 96.3%; in the experiment with SN12C renal, 98.6%; with UO-31 renal, 80.8%; in the experiment on TK-10 renal, 121%; with ACHN renal, 100%. In addition, the growth in the experiment with CAKI-1 renal was 90.4%; in the experiment with A498 renal, 70.7%; with CCRF-CEM leukemia, 97.1%; with MOLT-4 leukemia, 96.5%; in the experiment on RPMI-8226 leukemia it was 97.3%; with OVCAR-8 ovarian, 102%. For the same compound, the growth was 103% with OVCAR-5 ovarian; 94.3% in the experiment on SK-OV-3 ovarian; 92.5% in the experiment on IGROV1 ovarian; 101% with OVCAR-3 ovarian; 96% in the experiment with HS 578T breast; 102% with NCI/ADR-RES ovarian.
As to `COc1ccc(-c2nc(SCCC(C)C)nc(N/N=C\c3ccccc3O)c2C#N)cc1`, the growth in the experiment with SK-MEL-2 melanoma was 103%; with EKVX NSCLC, 101%; in the experiment with SN12C renal it was 81.2%; in the experiment on UO-31 renal, 86.7%; with TK-10 renal, 101%; in the experiment on ACHN renal it was 73.5%. Moreover, the growth was 73.9% in the experiment on CAKI-1 renal; 95.8% with A498 renal; 66.3% with CCRF-CEM leukemia; 90.2% in the experiment on MOLT-4 leukemia; 75.4% in the experiment with OVCAR-8 ovarian; 4.04% (active) in the experiment with OVCAR-4 ovarian. The growth with SK-OV-3 ovarian is 87.6%; in the experiment with IGROV1 ovarian, 86.7%; in the experiment with OVCAR-3 ovarian it was 78.8%; with HS 578T breast, 63.2%; in the experiment on NCI/ADR-RES ovarian it was 84.2%.
As for `O=C1/C(=C/c2ccc(Br)cc2)C=C(c2ccccc2)N1CCc1ccccc1`, the growth was 66% in the experiment on SK-MEL-2 melanoma; 40.1% in the experiment with EKVX NSCLC; 50.1% with SN12C renal; 45% in the experiment on UO-31 renal; 12.6% in the experiment on TK-10 renal; 13% in the experiment on ACHN renal. Also, the growth is 64.3% in the experiment with CAKI-1 renal; 50.8% in the experiment on A498 renal; 101% in the experiment on CCRF-CEM leukemia; 58.6% in the experiment on SR leukemia; 101% in the experiment with RPMI-8226 leukemia; 17.7% in the experiment on OVCAR-8 ovarian. Moreover, the growth was 66% in the experiment on OVCAR-5 ovarian; -17.1% (active) in the experiment with OVCAR-4 ovarian; 15.4% with SK-OV-3 ovarian; 41.9% with IGROV1 ovarian; 42.1% in the experiment on OVCAR-3 ovarian; 22.8% in the experiment on HS 578T breast. The growth in the experiment on NCI/ADR-RES ovarian is 27.8%.

(Values after PubChem BioAssay (NCI).)
